Source: PubChem (National Center for Advancing Translational Sciences (NCATS))
GLA inh pH 4.5 = alpha-galactosidase A (human) inhibition, pH 4.5; P06280; purified enzyme, 4-MU-alpha-Gal fluorescence, pH 4.5; activity change, negative = inhibition, % at 105 µM; 230,000 tested, under 10 active; AID 1467;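 further: 0% = full activity with enzyme and -100% = basal without enzyme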
Target sequence (P06280 whole entry, looked up): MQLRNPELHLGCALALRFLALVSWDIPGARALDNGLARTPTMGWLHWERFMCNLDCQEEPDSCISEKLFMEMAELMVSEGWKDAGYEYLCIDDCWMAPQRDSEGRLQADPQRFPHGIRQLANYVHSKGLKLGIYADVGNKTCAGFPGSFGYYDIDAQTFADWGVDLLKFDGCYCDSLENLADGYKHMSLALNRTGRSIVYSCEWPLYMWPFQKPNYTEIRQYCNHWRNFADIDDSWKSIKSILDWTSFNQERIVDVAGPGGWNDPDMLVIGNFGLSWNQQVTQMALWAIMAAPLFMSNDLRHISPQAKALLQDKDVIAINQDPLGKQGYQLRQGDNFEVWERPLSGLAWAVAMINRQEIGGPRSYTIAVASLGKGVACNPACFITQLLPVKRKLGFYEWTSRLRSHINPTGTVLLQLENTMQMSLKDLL
PNC assembly inh = blocks assembly of the perinucleolar compartment | activity change (PNC), negative = inhibition, % at 10 µM | 140,000 tested, 3.1% active | PC3M PTB-GFP, PNC prevalence imaging, 16 h; stronger effect = lower value;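 active means readout at or below -70, meaning at least 70% loss of cells showing the perinucleolar compartment, a nuclear body marking cancer cells; inconclusive means readout between -30 and a set limit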;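 further: plate controls were DMSO wells for no effect and camptothecin positive control wells for full effect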
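PC3M cells stably expressing PTB-GFP, 750–1000 cells/well, treated 16 h at 37 °C with compound (23 nl of library stock), in duplicate. After paraformaldehyde fixation and Hoechst stain, imaged at 20x; PNC prevalence scored by image analysis.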
12-hLO inh = 12-hLO (ALOX12) enzyme inhibition | AID 1452 | purified 12-hLO, xylenol orange hydroperoxide absorbance | 150,000 tested, 0.12% active | Potency, µM (doses to about 57.1 µM), without a hit: at the highest dose activity change, negative = inhibition, usual class: inhibitors | P18054; further: potency means the concentration at half of the fitted maximal effect; nearly all actives have a fitted effect of over 55% in size
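Lipoxygenase turnover measured by absorbance at 573 and 405 nm after Fe-XO development. Human 12hLO 150 nM, arachidonate 40 uM, pH 7.0 Hepes buffer with detergent; 15 min compound preincubation, 30 min reaction.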
aGal spleen mod = inhibitors or activators of human alpha-galactosidase in spleen homogenate. P06280. human spleen homogenate, 4MU-alpha-Gal fluorescence, 40 min. Potency, µM (titrated, usually from 80 µM), for the others: top-dose activity change, negative = inhibition, usual class: inhibitors. 240,000 tested, 0.008% active. AID 2107;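 further: potency means the concentration at half of the fitted maximal effect; 0% = enzyme with vehicle and -100% = no enzyme basal signal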
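qHTS titration in buffer at pH 5.0. Alpha-galactosidase activity in spleen homogenate was measured via 4-methylumbelliferone release from 1 mM fluorogenic substrate after 40 min at 37C and a pH 10 stop. AC50 came from Hill fits of control-normalized data.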
HPGD block = blocks human HPGD enzyme activity | P15428 | purified HPGD, NADH fluorescence kinetic, PGE2 substrate | Potency, µM, for the others: at the highest dose activity change, negative = inhibition, hits mostly inhibitors | 150,000 tested, 4.3% active | AID 894; active means well fitted inhibition curve with a large enough effect, not every such curve was filed as active; inconclusive means small, poorly fitted or top-dose-only effect, or another doubt; inactive means no such curve, though single readings can be large or run the other way; further: potency means the concentration at half of the fitted maximal effect
Target sequence (P15428 whole entry, looked up): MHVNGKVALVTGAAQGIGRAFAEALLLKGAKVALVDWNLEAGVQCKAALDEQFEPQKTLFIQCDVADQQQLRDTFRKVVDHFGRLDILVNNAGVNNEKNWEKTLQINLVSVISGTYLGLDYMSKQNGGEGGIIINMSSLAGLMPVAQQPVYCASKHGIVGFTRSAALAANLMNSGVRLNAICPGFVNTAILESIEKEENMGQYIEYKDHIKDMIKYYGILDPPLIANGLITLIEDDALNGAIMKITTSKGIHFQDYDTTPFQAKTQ
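20 nM HPGD preincubated 15 min at room temperature with compound in 50 mM Tris-HCl pH 8, 0.01% Tween 20. Started with 1 mM NAD+ and 30 uM prostaglandin E2; NADH fluorescence (360/450 nm) read 5 times over 30-s intervals, last minus first.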
ALDH1A1 inh = blocks purified human ALDH1A1 activity. P00352. Purified ALDH1A1, NADH fluorescence, propionaldehyde substrate. Potency, µM (series often up to 75.3 µM), without a hit: at the highest dose activity, negative = inhibition, hits mostly inhibitors. 220,000 tested, 7.3% active. AID 1030; active means well fitted inhibition curve with a large enough effect, not every such curve was filed as active; inconclusive means small, poorly fitted or top-dose-only effect, or another doubt; inactive means no such curve, though single readings can be large or run the other way;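 further: potency means the concentration at half of the fitted maximal effect; plate controls were no enzyme wells and a reference inhibitor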
* = called active by the depositor; ? = inconclusive; / = no result given; [ ] = dose if it differs, or a comment. This is a sample that favours compounds with a hit; in the whole collection about 10% have one here. Unless noted, the call rests on the fitted dose curve; in most records, active means well fitted curve in the direction sought with a large enough effect; inconclusive means small, poorly fitted or top-dose-only effect, or another doubt; inactive means no such curve, though single readings can be large; an effect the other way counts as inactive or inconclusive. Unless noted, on the % scale 0 is the no-effect control and ±100 the full control effect.

SMILES	GLA inh pH 4.5	PNC assembly inh	12-hLO inh	aGal spleen mod	HPGD block	ALDH1A1 inh
O=C(CSc1nnc(-c2ccc(Br)cc2)n1CCc1ccccc1)NC1CCS(=O)(=O)C1 (stereo not drawn)	7.2	?	-1.4%	0.5%	-0.2%	2.7%
CCOC(=O)CSc1nc2c(c(=O)[nH]c(=O)n2C)n1C/C=C(/C)Cl	11.8	17.3	-1.7%	5.3%	20µM*	17.8µM*
N#CCCN1CCN(C(=S)c2ccc(-c3cccc(Cl)c3)o2)CC1	-5.0	-19.5	-18.7%	-2.3%	28.2µM*	11.2µM*
FC(F)(F)c1nc(=S)c2ccccc2[nH]1	3.8	/	/	0.6%	/	8.91µM*
CN(C)Cc1ccccc1-c1nccc(NCc2cccs2)n1	-12.1	/	4.8%	3.3%	2.4%	7.7%
CCOC(=O)c1ccc(NC(=O)CC2SC(=NC)N(C)C2=O)cc1 (stereo not drawn)	-7.6	?	0.9%	6.2%	-9.1%	12.6µM*
O=C(CSc1ccc(Cl)cc1)NCc1ccncc1	4.8[21.1 µM]	/	/	-3.4%	/	-1.7%
CCOC(=O)N/N=C1/C[C@@H](O)[C@@H](O)[C@@H]2[C@@H]3C(=O)N(C[C@@H]4CCCO4)C(=O)[C@H]3CC[C@@H]12	/	/	/	-1.6%[17.5 µM]	/	18.1%[13.5 µM]
COc1ccccc1NS(=O)(=O)c1cccc(C(=O)NCc2ccco2)c1	1.1	/	/	-2.5%	/	7.8%
O=C(NCCNc1nccc(C(F)(F)F)n1)c1cccs1	-1.0	/	/	-1.4%	/	/
Cc1cc(/C=N/O)c(C)n1-c1cccc(Cl)c1	-11.9	/	/	-3.8%	/	14.1µM*
COc1ccc(/C=N/NC(=O)CNc2c(Br)cc(C)cc2Br)c(C(=O)O)c1OC	-2.3	/	/	-0.2%	/	7.08µM*
O=C(N=Nc1c(O)n(Cc2ccccc2)c2ccccc12)c1ccc(O)cc1	3.4	29.1	-2.7%	-3.9%	-5.5%	12.6µM*
Cc1nn(Cc2ccccc2)c(C)c1NC(=O)CSc1nnc(-c2cc(Cl)ccc2O)n1C	-7.3	-14.0	-16.0%	-2.1%	28.2µM*	?
C=CCn1c(SCc2cc(C(C)=O)ccc2OCC)nc2ccccc2c1=O	-7.5	?	1.1%	-4.1%	-11.7%	2.24µM*
CC[C@H](C)[C@H](NC(=O)[C@H](Cc1ccc(O)cc1)NC(=O)CNC(=O)[C@@H]1CCCN1C(=O)[C@H](CC(=O)O)NC(=O)[C@@H](N)CS)C(=O)NCC(=O)N[C@@H](CO)C(=O)N[C@@H](CCCN=C(N)N)C(N)=O	/	/	/	-14.6%	/	/
O=Cc1cn(CC(=O)Nc2ccc3c(c2)OCO3)c2ccccc12	0.7	/	/	-13.0%	/	?
O=C(c1ccc(N2C(=O)C3CC=C(Cl)CC3C2=O)cc1)N1CCOCC1 (stereo not drawn)	11.9	/	/	9.8%	/	-2.4%
CN(c1ncc(C(F)(F)F)cc1Cl)n1cc(C(N)=O)c2ccccc2c1=O	-2.3	-9.2	-5.6%	-14.6%	-5.4%	25.1µM*
CCC1CC=CC2C1C(=O)N(Cc1ccccc1)C2c1cc(C)ccc1F (stereo not drawn)	/	/	/	4.8%	/	/
CO/N=C(\C(=O)N[C@@H]1C(=O)N2C(C(=O)[O-])=C(C[N+]3(C)CCCC3)CS[C@@H]12)c1csc(N)n1	8.0	/	-2.3%[25.6 µM]	3.7%[29.1 µM]	-11.5%	-3.6%[20.9 µM]
C/C(Cl)=C/Cn1c(SC(C)C)nc2c1c(=O)[nH]c(=O)n2C	2.0	22.3	-3.0%	4.0%	?	5.01µM*
CC(=O)c1cccc(NC(=S)NC(=O)c2ccccc2)c1	-7.9	34.1	?	9.2%	?	?
CCCSC1=N/C(=C/c2ccsc2)C(=O)N1c1ccccc1	-5.3	16.2	1.3%	4.1%	-18.5%	14.1µM*
CCOC(=O)N1CCN(S(=O)(=O)c2ccc(OC)c(Cl)c2Cl)CC1	0.0	17.1	-1.3%	-6.5%	-17.8%	?
SMILES	GLA inh pH 4.5	PNC assembly inh	12-hLO inh	aGal spleen mod	HPGD block	ALDH1A1 inh
CCCN1C(=O)C(O)(C2CC(=O)CC(C)(C)O2)c2ccccc21 (stereo not drawn)	3.4	29.0	-1.0%	-1.8%	-1.1%	0.794µM*
CC(C)CCCC(C)C1CCC2C3CC=C4CC(=O)CC[C@@]4(C)C3CC[C@@]12C (stereo partly drawn)	-1.3	/	-1.9%	8.9%	-9.8%	-3.1%
FC(F)(F)c1cc(NC(=S)N2c3ccccc3-n3cccc3[C@H]2c2cccnc2)cc(C(F)(F)F)c1	/	/	-9.4%[11.4 µM]	/	?	?
N#Cc1ccccc1Sc1ccccc1C(=O)OCc1nnc(-c2ccccc2)o1	-4.6	-5.4	-0.4%	5.1%	8.91µM*	-4.3%
NNC(=O)c1cc2cc(OC(F)(F)F)ccc2[nH]1	-16.8	/	/	-2.6%	/	/
COC(=O)c1ccc2c(=O)n(CCCN3CCOCC3)c(=S)[nH]c2c1	-0.8	-7.2	1.3%	3.1%	-9.6%	?
O=c1c2cn[nH]c2[nH]c(=S)n1-c1cccc2ccccc12	-6.3	-113.4*	-1.7%	-10.8%	-18.4%	-10.3%
COc1ccc(N=N/C(=C\O)C(=O)c2cccs2)cc1	-0.3	/	/	-6.9%	/	14.1µM*
CC(C)C(=O)C(C)(C)CCc1ccccn1	/	/	4.4%[11.4 µM]	/	-9.0%	5.0%[13.5 µM]
CCOC(=O)C1=C(C)NC(=S)NC1/C=C/c1ccccc1 (stereo not drawn)	8.4	-100.0*	?	3.0%	-14.0%	-0.4%
CCOC(=O)C(C(C)=O)=C1SC2CS(=O)(=O)CC2S1 (stereo not drawn)	1.0	-126.9*	2.8%	15.5%	-10.9%	9.9%
O=C(CSc1nnc(SCC(=O)c2ccco2)s1)c1ccco1	8.5	-19.8	-11.0%	4.0%	31.6µM*	?
O=C(O)c1cccc(NC2=C(Cl)C(=O)c3ccccc3C2=O)c1	-8.5	/	/	-2.3%	/	31.6µM*
COc1ccc(OCCCC(=O)NCC(C)C)cc1	2.1	?	-4.1%	5.4%	25.1µM*	4.8%
CCOC(=O)c1sc(NC(=O)CCN2CCC(C)CC2)c(C(=O)OCC)c1C	0.9	/	/	-3.4%	/	2.51µM*
COc1ccc(NC(=O)N2CCC3(CC2)CCN(C(=O)c2ccco2)CC3)cc1	/	/	0.5%	11.9%	-3.0%	-14.7%
Cc1nn2c(N)c(C#N)cnc2c1-c1ccc(Cl)cc1	-3.2	1.0	5.3%	2.1%	?	?
O=C(CSc1nc2ccccc2s1)Nc1cc(S(=O)(=O)N2CCOCC2)ccc1O	5.8	-4.5	-11.4%	-7.2%	12.6µM*	1.0%
